This is a sample that favours compounds with a hit; in the whole collection about 6.5% have one here.
Vaccinia mCherry: inhibitors of vaccinia virus infection (mCherry reporter signal) | Vaccinia virus mCherry reporter infection, fluorescence | Potency, µM (top dose mostly 36.5 µM), without a hit: at the highest dose activity change, negative = inhibition, usual class: inhibitors | actives 0.63% (n = 310,000); calls by dose curve; tested in A549 cells; also: potency is read from the fitted curve at half-maximal effect; nearly all actives have a fitted effect of over 35% in size
Marburg entry inh: inhibitors of Marburg virus binding or cell entry; Marburg virus pseudotyped entry inhibition, cell reporter; Potency, µM (highest dose often 37.8 µM), for the others: at the top dose activity change, negative = inhibition, most hits filed as inhibitors; actives 1.8% (n = 300,000); calls by dose curve; tested in HEK293 cells; also: potency is read from the fitted curve at half-maximal effect
Lassa entry inh: Lassa virus entry inhibition. Lassa virus pseudotype entry inhibition, cell reporter. Potency, µM (highest dose often 37.9 µM), inactives show top-dose activity change, negative = inhibition, actives largely listed as inhibitors. actives 1.2% (n = 300,000); calls by dose curve; tested in HEK293 cells; also: potency is read from the fitted curve at half-maximal effect; nearly all actives have a fitted effect of over 50% in size
FMDV antiviral: blocks foot and mouth disease virus; Potency, µM (highest dose often 57.9 µM), for the others: at the top dose activity change, negative = inhibition, actives largely listed as inhibitors; FMDV antiviral cell-based qHTS; actives 1.2% (n = 410,000); AID 1159524; calls by dose curve; tested in HEK293T cells; also: read-out not given here; potency is read from the fitted curve at half-maximal effect; nearly all actives have a fitted effect of over 45% in size
HCMV antiviral: blocks human cytomegalovirus replication | activity change, negative = inhibition, % at 57.5 µM | HFF cells, HCMV-luciferase reporter, 72 h; active compounds read low | actives 4.5% (n = 410,000) | AID 1259415; in the data active = activity change below about -60%; inconclusive = no clear call, values can overlap the other calls; inactive = above about -39%
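HFF cells seeded 16 h at 37C, treated with compounds, infected with luciferase-reporter HCMV at MOI 1 PFU/cell; luciferase read at 72 h post infection, normalized to buffer-only and Salinomycin controls.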
VACV Venus inh: inhibitors of vaccinia virus (Venus reporter) | actives 0.46% (n = 330,000) | Potency, µM (series often up to 36.5 µM), for the others: at the top dose activity change, negative = inhibition, usual class: inhibitors | Vaccinia virus Venus reporter expression, fluorescence; calls by dose curve; tested in A549 cells; also: potency is read from the fitted curve at half-maximal effect; nearly all actives have a fitted effect of over 30% in size
* hit, by the source's call; i = inactive; ? = inconclusive; · = no result shown; [ ] = dose if it differs, or a comment. % is scaled to controls: 0 for no effect and ±100 for the full control effect.

SMILES	Vaccinia mCherry	Marburg entry inh	Lassa entry inh	FMDV antiviral	HCMV antiviral	VACV Venus inh
O=C(O)c1ccc(Cn2cc(/C=C\[N+](=O)[O-])c3ccccc32)o1	·	·	·	-12%	26	·
COc1ccc(N2C3=C(C(=O)CC(C)(C)C3)C(c3ccccc3OC)C3=C2CC(C)(C)CC3=O)cc1	-19%	?	-2%[46.1 µM]	-4%	-65*	-20%
Cc1ccc(-c2nnc(N3CCN(c4ccccn4)CC3)c3ccccc23)cc1	11µM*	?	?	22µM*	-38	18µM*
CCC(c1nnnn1CCc1ccccc1)N(Cc1ccco1)Cc1cc2c(C)ccc(C)c2[nH]c1=O (stereo unspecified)	·	14µM*	?	1%	-33	?
COc1ccc(-n2c(CN3CCOCC3)nc3ccc([N+](=O)[O-])cc3c2=O)c(OC)c1	-19%	19%[46.1 µM]	30%[46.1 µM]	-7%	51	1%
COC(=O)c1cc(CNC(=O)c2cccc3ccccc23)cc(NC(=O)c2ccccc2OC)c1	-13%	·	·	8%	·	4%
Cn1cc(Br)c(C(=O)NNC(=O)c2ccc(Br)cc2)n1	-9%	22%	3%	22%	48	-12%
CCN(CC)CCNC(=O)c1ccc(NC(=O)c2cn(-c3ccc(F)cc3)nc2-c2cccc(OC)c2)cc1	-22%	?	?	11%	-66*	-23%
CCC(=O)Nc1cccc(C(=O)c2ccccc2)c1	-29%	18%	-14%	·	-18	-19%
CC(C)(C)OC(=O)N1CCC(c2c(C(=O)NCc3ccccn3)cnn2-c2ccccc2)CC1	-4%	·	?	-2%	0	-2%
Cc1sc(NC(=O)c2ccco2)c(C(c2cccnc2)N2CCCC2)c1C (stereo unspecified)	·	?	-26%	2%	-62*	·
Cc1cccc2c1-c1sc(C(=O)Nc3ccccc3N3CCN(C)CC3)cc1CO2	-19%	16µM*	?	?	-5	-24%
CC(C)(C)OC(=O)N1CCC(c2c(C(=O)NCc3ccccn3)cnn2-c2ccccc2Cl)CC1	-6%	·	-16%[46.1 µM]	9%	?	-16%
O=C(Oc1c(Cl)cc(Cl)c2cccnc12)c1cccs1	?	?	?	-20%	?	?
CCN1C(=O)[C@H]2[C@H]3[C@H](O)[C@H](O)C/C(=N\OC[C@@H](O)COCc4ccco4)[C@@H]3CC[C@H]2C1=O	·	34%[14.2 µM]	·	·	·	·
COc1ccc(S(=O)(=O)N2CCC(O)(c3ccc(Cl)cc3)CC2)cc1OC	i	?	?	?	-73*	-12%
CCCc1cc(C(=O)N2CCCC(C(=O)c3cccc4ccccc34)C2)n(C)n1 (stereo unspecified)	·	·	·	-14%	0	·
C#CCOCCOCCOCCNc1nc(N2CCOCC2)nc(N2CCN(C(=O)CCCCCCCCCCNC(=O)[C@@H]([C@H](C)O)n3cc(C)nn3)CC2)n1	i	·	·	-9%	-15	-27%
O=[N+]([O-])c1ccc(/C=N/NC(=S)Nc2ccc(Cl)cc2Cl)s1	·	·	·	-21%	-64*	·
Cc1ccc(S(=O)(=O)NCCC(=O)N2CCN(c3cccc(Cl)c3)CC2)cc1C	-14%	?	-25%	?	2	-24%
Cc1ccc(CNC(=O)C(=O)NCCCn2ccnc2)cc1	-13%	4%	-23%	-9%	-67*	-4%
COc1ccccc1C(=O)Nc1nc2ccccc2s1	·	·	·	1.8µM*	-99*	·
O=S(=O)(c1ccc(Cl)cc1)c1cnc2ccccc2n1	-9%	-61%[46.1 µM]	?	25µM*	-32	-4%
Cc1ccc2oc(-c3ccc(Cl)c(NC(=O)c4cc5ccccc5o4)c3)nc2c1	-4%	?	?	54%	70	3%
Cc1c(CNCc2ccc(OC(C)C)cc2)c(C(=O)O)c(C)n1Cc1ccc(Cl)cc1	-16%	?	3%[46.1 µM]	-20%	23	-8%
SMILES	Vaccinia mCherry	Marburg entry inh	Lassa entry inh	FMDV antiviral	HCMV antiviral	VACV Venus inh
COc1ccccc1OCCCCCCN1CCOCC1	·	·	·	-2%	-84*	·
COc1ccc(-c2nc(CS(=O)CC(=O)NCc3ccc(F)cc3)c(C)o2)cc1OC (stereo unspecified)	-13%	4%[46.1 µM]	2%[46.1 µM]	11%	2	-16%
O=C(O)c1cccc(NC2=C(Cl)C(=O)c3ccccc3C2=O)c1	·	·	·	?	-100*	·
CCN(CC)CCOC(=O)c1c(C)oc2ccc(OC)cc12	5%	?	5%	·	-66*	9%
Cc1cccc(NC(=O)c2oc3ccc(S(=O)(=O)N4CCC5(CC4)OCCO5)cc3c2C)c1C	-14%	·	?	?	21	-22%
OCCN1CCN(C2CCC(c3ccc(F)cc3)c3ccc(F)cc32)CC1 (stereo unspecified)	?	4µM*	?	?	?	?
CC1(C)CC(NNCCC#N)=CC(=[N+]2CCCC2)C1	-2%	-3%[46.1 µM]	-13%	2%	?	10%
CC(=O)OC[C@H]1O[C@@H](ON=C[C@@H](C)[C@H](OCc2ccccc2)C(C)C)[C@@H](OC(C)=O)[C@@H](OC(C)=O)[C@@H]1OC(C)=O	·	?	23%[14.3 µM]	·	·	·
O=C(c1sccc1Br)N1CCN(Cc2ccc3c(c2)OCO3)CC1	-17%	-19%[46.1 µM]	-3%[46.1 µM]	-27%	-63*	-15%
Cc1ccc(NC(=O)c2ccc(OCc3c(C)noc3C)cc2)cc1C	-19%	10µM*	?	32µM*	?	-28%
COC(=O)C(C(C)=O)[C@@H](NC(=O)OC(C)(C)C)c1ccccc1 (stereo partly specified)	·	-7%[14.2 µM]	·	·	·	·
COc1ccc(C(C[N+](=O)[O-])c2c(C)cc3ccccn23)c(OC)c1 (stereo unspecified)	2%	?	·	?	24	5%
COC(=O)CN(c1cc(Cl)ccc1OC)S(=O)(=O)c1ccc(C)cc1	-3%	?	-15%	60%	?	-27%
CCN(CCCNC(=O)c1cc2c(=O)n(CC)c3ccccc3c2s1)c1ccccc1	-14%	16%[46.1 µM]	-12%[46.1 µM]	-28%	-22	-9%
O=C(NCc1ccco1)C1CCN(c2nnc(-n3cccc3)s2)CC1	i	·	·	-3%	-67*	-5%
CCOc1ccccc1NC(=O)CSc1nc2c(oc3ccccc32)c(=O)n1-c1ccc(C)c(C)c1	0%	-29%[46.1 µM]	·	-1%	25	4%
COc1cc(-c2nnc(COc3ccc4ccccc4c3)o2)cc(OC)c1OC	-21%	-8%	?	0%	-107*	-20%
COC(=O)CCC(=O)NN1C(=O)c2ccccc2C1=O	·	·	·	-24%	-68*	·
COc1ccc(-c2cn[nH]c2-c2ccc(OCc3ccc(F)cc3)cc2O)cc1OC	-22%	?	?	25µM*	?	-27%
CN1C(=O)C(n2cccc2)c2ccccc21 (stereo unspecified)	·	·	·	·	0	·
Cc1cc[n+](CC(=O)c2ccc3c(c2)OCCO3)cc1	-7%	-11%[46.1 µM]	10%	-13%	-34	3%
CC(N)Cc1c[nH]c2ccc(O)cc12 (stereo unspecified)	-11%	?	17%	-17%	-6	-9%
COC(=O)c1cc(S(=O)(=O)N2CCN(c3ccc(C)cc3C)CC2)cn1C	-1%	·	-18%[46.1 µM]	-9%	-6	-1%
CC1=C(C(=O)Nc2ccccc2)C(c2ccc(Cl)cc2)n2c(s/c(=C/c3cccc(OCC(=O)O)c3)c2=O)=N1 (stereo unspecified)	-1%	-10%	1%[46.1 µM]	16%	-68*	-9%
